PubChem BioAssay (Tox21)
Several values for one entry are separate records, joined by “and”; a condition that tells them apart may be missing. Identical values can stand only once. Records with an inconclusive call do not appear. Activity calls are given as the source filed them. Unless noted, calls follow the shape of the dose curve; as a rule, active = well fitted curve in the direction sought with a large enough effect in the repeat runs; inconclusive = weak or mixed curves; inactive = no such curve, though single readings can be large; an effect the other way counts as inactive or inconclusive.

Experiments:
[1] = qHTS assay to identify small molecule agonists of the hypoxia (HIF-1) signaling pathway - cell viability counter screen (AID 1224844; calls by dose curve; also: nearly all actives have a fitted effect of over 50% in size; also: potency is read from the fitted curve at half-maximal effect)
Method in brief: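 Tox21 10K compounds were added to HRE-bla ME-180 cells (0.5% dialyzed FBS) and incubated 17 hrs at 37C; ATP-based CellTiter-Glo luminescence then reported cell viability in the same wells.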

[2] = qHTS assay to identify small molecule agonists of H2AX (AID 1224845; active = well fitted activation curve with a large enough effect in the signal ratio in the repeat runs, not every such curve was filed as active; the % refers to the signal ratio; also: potency is read from the fitted curve at half-maximal effect)
Method in brief: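 Wild-type CHO-K1 cells plated overnight, then exposed 3 hr at 37C to compounds at 15 concentrations (0.76% DMSO). Lysed, then HTRF anti-pH2AX(S139)-cryptate/anti-H2AX-d2 detection after 24 hr at room temperature; emissions 665 and 620 nm.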

[3] = qHTS assay to identify small molecule antagonists of the estrogen related receptor (ERR) signaling pathway from Tox21 library (AID 1224848); also: potency is read from the fitted curve at half-maximal effect; nearly all actives have a fitted effect of over 50% in size
Method in brief: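 Cells: ERR line, 2,000/well; 6 h preincubation 37 C/5% CO2. Cpd in DMSO via pin tool; 18 h, 37 C. ONE-Glo, 30 min RT, luminescence.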

[4] = qHTS assay to identify small molecule agonists of the estrogen related receptor (ERR) signaling pathway from Tox21 library (AID 1224849; calls by dose curve; also: % is scaled to controls: 0 for no effect and ±100 for the full control effect; nearly all actives have a fitted effect of over 15% in size); settings: ERR reporter cell line, ONE-Glo luciferase, 18 h; at 92.4 µM (top of the series)
Method in brief: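 Agonist signal is luciferase luminescence from an ERR reporter cell line treated 18 h at 37 C with DMSO-dissolved compounds, read 30 min after ONE-Glo addition at room temperature.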

[5] = qHTS RealTime-Glo MT Cell Viability Assay in HepG2 cells - 24 hour (AID 1224867); also: nearly all actives have a fitted effect of over 50% in size; also: potency is read from the fitted curve at half-maximal effect
Method in brief: (§1)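 HepG2 suspension premixed with RealTime-Glo reagents is plated at 600 cells per well and left 5 h at 37 C/5% CO2. Compounds in DMSO then go in, and bioluminescence reflecting viable cell number is recorded over 40 h.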

[6] = qHTS RealTime-Glo MT Cell Viability Assay in HEK293 cells - 32 hour (AID 1224868); also: nearly all actives have a fitted effect of over 50% in size; also: potency is read from the fitted curve at half-maximal effect
Method in brief: (§2)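 Reads taken at 0, 8, 16, 24, 32 and 40 h from the same wells. HEK293 cells (600/well) carried RealTime-Glo reagents from seeding, with compound added after a 5 h settle at 37 C.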

[7] = A CellTox Green Cytotoxicity Assay to monitor cytotoxicity in HEK293 cells - 0 hour (AID 1224869)
Method in brief: (§3)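 Cytotoxicity was tracked continuously in HEK293 cells by a DNA-binding dye excluded from viable cells. Compounds were transferred in DMSO 5 h after seeding; fluorescence was recorded at intervals up to 40 h.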

[8] = qHTS RealTime-Glo MT Cell Viability Assay in HepG2 cells - 40 hour (AID 1224870); also: nearly all actives have a fitted effect of over 50% in size; also: potency is read from the fitted curve at half-maximal effect
Method in brief: (§4)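 HepG2 cells mixed with RealTime-Glo MT reagents (NanoLuc plus cell-permeant prosubstrate) were seeded at 600 cells/well, incubated 5 h at 37 C/5% CO2, then pinned with compounds in DMSO; nonlytic luminescence tracked viability during 40 h treatment.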

[9] = A CellTox Green Cytotoxicity Assay to monitor cytotoxicity in HEK293 cells - 40 hour (AID 1224871); also: nearly all actives have a fitted effect of over 45% in size; also: potency is read from the fitted curve at half-maximal effect
Method in brief: as §3

[10] = qHTS RealTime-Glo MT Cell Viability Assay in HEK293 cells - 16 hour (AID 1224872); also: nearly all actives have a fitted effect of over 50% in size; also: potency is read from the fitted curve at half-maximal effect
Method in brief: as §2

[11] = qHTS RealTime-Glo MT Cell Viability Assay in HepG2 cells - 8 hour (AID 1224873); also: nearly all actives have a fitted effect of over 55% in size; also: potency is read from the fitted curve at half-maximal effect
Method in brief: as §4

[12] = A CellTox Green Cytotoxicity Assay to monitor cytotoxicity in HEK293 cells - 24 hour (AID 1224875); also: nearly all actives have a fitted effect of over 45% in size; also: potency is read from the fitted curve at half-maximal effect; as to activity change: % is scaled to controls: 0 for no effect and ±100 for the full control effect
Method in brief: as §3

[13] = A CellTox Green Cytotoxicity Assay to monitor cytotoxicity in HepG2 cells - 16 hour (AID 1224876); also: nearly all actives have a fitted effect of over 45% in size; also: potency is read from the fitted curve at half-maximal effect
Method in brief: (§5)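 Real-time, homogeneous cytotoxicity readout: dead-cell DNA staining by CellTox Green in HepG2 monolayers, fluorescence measured at timed intervals up to 40 h of continuous compound exposure.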

[14] = qHTS RealTime-Glo MT Cell Viability Assay in HepG2 cells - 32 hour (AID 1224877); also: nearly all actives have a fitted effect of over 55% in size; also: potency is read from the fitted curve at half-maximal effect
Method in brief: as §1

[15] = A CellTox Green Cytotoxicity Assay to monitor cytotoxicity in HepG2 cells - 24 hour (AID 1224878); also: nearly all actives have a fitted effect of over 45% in size; also: potency is read from the fitted curve at half-maximal effect; as to Cytotoxicity: % is scaled to controls: 0 for no effect and ±100 for the full control effect
Method in brief: as §5

[16] = A CellTox Green Cytotoxicity Assay to monitor cytotoxicity in HepG2 cells - 40 hour (AID 1224879); also: nearly all actives have a fitted effect of over 40% in size; also: potency is read from the fitted curve at half-maximal effect
Method in brief: as §5

[17] = qHTS RealTime-Glo MT Cell Viability Assay in HEK293 cells - 0 hour (AID 1224880)
Method in brief: (§6)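 Nonlytic bioluminescent viability monitoring. HEK293 at 600 cells/well with reagent; 5 h settle; compound transfer by pintool; plates held at 37 C and read at set time points.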

[18] = qHTS assay to identify small molecule agonists of H2AX - cell viability counter screen (AID 1224847; calls by dose curve; also: nearly all actives have a fitted effect of over 30% in size; also: potency is read from the fitted curve at half-maximal effect)
Method in brief: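 Viability of CHO-K1 (wild type) cells after 3 hr compound exposure was measured by CellTiter-Glo luminescence.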

[19] = qHTS RealTime-Glo MT Cell Viability Assay in HEK293 cells - 40 hour (AID 1224874); settings: RealTime-Glo luminescence; max response: active compounds read low; also: nearly all actives have a fitted effect of over 50% in size; also: potency is read from the fitted curve at half-maximal effect; as to max response: % is scaled to controls: 0 for no effect and ±100 for the full control effect
Method in brief: as §6

[20] = qHTS assay to identify small molecule agonists of the hypoxia (HIF-1) signaling pathway (AID 1224846; active = well fitted activation curve with a large enough effect in the signal ratio in the repeat runs, not every such curve was filed as active; the % refers to the signal ratio; also: % is scaled to controls: 0 for no effect and ±100 for the full control effect)
Method in brief: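 Steps: seed ME-180 HRE-bla cells (2,000/well, 0.5% dialyzed FBS); incubate 5 hrs at 37C; pin-transfer compounds or DMSO; incubate 17 hrs; add LiveBLAzer B/G substrate CCF4-AM; measure reporter activation by FRET.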

CC(C)(c1ccccc1)c1ccc(O)c(C(C)(C)c2ccccc2)c1
active: Potency [1] 21.7 µM and 21.9 µM | Potency [2] 39.7 µM | Potency [3] 42.9 µM and 48.6 µM | Potency [5] 54.4 µM and 43.6 µM | Potency [6] 19.3 µM and 30.9 µM | Potency [8] 49 µM | Potency [9] 24.3 µM and 43.6 µM | Potency [10] 21.7 µM and 43.6 µM | Potency [11] 48.5 µM and 38.9 µM | Potency [12] 43.2 µM and 49 µM | Potency [13] 48.5 µM and 43.6 µM | Potency [14] 49 µM | Potency [15] 48.5 µM and 43.6 µM | Potency [16] 54.4 µM and 43.6 µM
inactive: activity change, positive = activation [4] -71.4% and -64.9% | Potency [7] | Potency [17]

C[N+](C)(C)CC(=O)O
inactive: Potency [1] | Potency [2] | Potency [18] | Potency [5] | Potency [6] | Potency [7] | Potency [8] | Potency [9] | Potency [10] | Potency [11] | max response [19] 5.5% and 7.98% | Potency [12] | Potency [13] | Potency [14] | Potency [15] | Potency [16] | Potency [17]

CCC[CH2][Sn]([Cl])([Cl])[CH2]CCC
active: Potency [1] 624 nM and 977 nM | Potency [2] 1.28 µM and 1.27 µM | Potency [18] 11.4 µM and 25.3 µM | Potency [3] 155 nM and 172 nM | Potency [5] 313 nM and 219 nM | Potency [6] 99 nM and 123 nM | Potency [8] 198 nM and 138 nM | Potency [9] 351 nM and 490 nM | Potency [10] 198 nM and 174 nM | Potency [11] 7.86 µM and 8.71 µM | Potency [12] 556 nM and 2.19 µM | Potency [13] 2.22 µM and 1.74 µM | Potency [14] 222 nM and 155 nM | Potency [15] 442 nM and 436 nM | Potency [16] 313 nM and 309 nM
inactive: Potency [7] | Potency [17]

CCOP(=S)(OCC)SCSC(C)(C)C
inactive: Potency [1] | outcome [20] | Potency [18] | Potency [5] | Potency [6] | Potency [7] | Potency [8] | Potency [9] | Potency [11] | max response [19] 5.63% and -1.38% | Potency [12] | Potency [13] | Potency [14] | Potency [15] | Potency [16] | Potency [17]

ClCc1ccccn1
inactive: Potency [1] | Potency [2] | outcome [20] | Potency [5] | Potency [6] | Potency [7] | Potency [8] | Potency [10] | Potency [11] | Potency [12] | Potency [13] | Potency [14] | Potency [15] | Potency [16] | Potency [17]

NN=C(N)N
inactive: Potency [1] | Potency [2] | Potency [18] | Potency [5] | Potency [6] | Potency [7] | Potency [8] | Potency [10] | Potency [11] | Potency [12] | Potency [13] | Potency [14] | Potency [15] | Potency [16] | Potency [17]

O=[N+]([O-])c1ccc(Cl)c([N+](=O)[O-])c1
inactive: activity change, positive = activation [4] -81.7% and -78.5% | Potency [7] | Potency [17]
active: Potency [1] 19.8 µM and 13.8 µM | Potency [18] 102 µM | Potency [3] 24.7 µM and 24.3 µM | Potency [5] 35.2 µM and 17.4 µM | Potency [6] 9.92 µM and 12.3 µM | Potency [8] 35.2 µM and 17.4 µM | Potency [10] 11.1 µM and 12.3 µM | Potency [11] 24.9 µM and 15.5 µM | Potency [19] 9.92 µM and 12.3 µM | Potency [12] 39.5 µM | Potency [13] 39.5 µM and 54.9 µM | Potency [14] 35.2 µM and 17.4 µM | Potency [15] 35.2 µM and 49 µM | Potency [16] 39.5 µM and 24.5 µM

C[N+](C)(C)CC(=O)[O-]
inactive: Potency [1] | Potency [2] | Potency [5] | Potency [6] | Potency [7] | Potency [8] | Potency [10] | Potency [11] | Potency [12] | Potency [13] | Potency [14] | Potency [15] | Potency [16] | Potency [17]

CNC(=O)CSP(=S)(OC)OC
inactive: Potency [1] | outcome [20] | Potency [18] | Potency [5] | Potency [6] | Potency [7] | Potency [8] | Potency [10] | Potency [11] | max response [19] -14.6% and -0.812% | Potency [12] | Potency [13] | Potency [14] | Potency [15] | Potency [16] | Potency [17]
